Laboratory results taken from PubChem BioAssay AID1159580 (chemical genetic matrix, 2015).
Among all 5,500 compounds or so, about 2,000 (36%) were called active. Another 18% or so got no clear call; they are omitted. No stated cut-off is given here; in the data, active means normalized growth mostly below about 0.91 (no sharp cut-off); inconclusive means no clear call, values can overlap the other calls; inactive means mostly above about 0.92. The list shows a part of the results.

Experiment: chemical genetic growth profiling, strain panel (AID 1159580);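 further: tested at 20 µM; growth read once vehicle control cultures reached saturation at 30 °C; 1 = growth at the plate median or of vehicle wells; lower values mean less growth of the strain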
Conditions: S. cerevisiae deletion strains, growth OD

Measured: normalized growth

OC(CN1CCC(Cc2ccc(F)cc2)CC1)c1ccc(Cl)cc1 (centres undefined)
inactive: locus YAL040C, strain CLN3, active compounds read low 0.991 | locus YCL061C, strain MRC1 (second series), active compounds read low 0.997 | locus YDR150W, strain NUM1, active compounds read low 0.999 | locus YDR363W, strain ESC2, active compounds read low 1.05 | locus YER002W, strain NOP16, active compounds read low 1.03 | locus YGR229C, strain SMI1, active compounds read low 1.07 | locus YJR075W, strain HOC1, active compounds read low 1.01 | locus YMR263W, strain SAP30, active compounds read low 0.992 | locus YNL128W, strain TEP1, active compounds read low 1.01 | locus YNL175C, strain NOP13, active compounds read low 1 | locus YNL197C, strain WHI3, active compounds read low 1.01 | locus YNL224C, strain SQS1, active compounds read low 1 | locus YOR083W, strain WHI5 (second series), active compounds read low 1.05 | locus YPL055C, strain LGE1, active compounds read low 1.01
